The values below come from PubChem BioAssay AID463212 (Sanford-Burnham Center for Chemical Genomics, 2010).

Hit rate of the full screen: of about 330,000 compounds, about 4,400 (1.3%) were called active. The entries come from a sample that favours actives as a whole. Unmarked numbers belong to inactive results.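 Rule for the calls: active = growth inhibition of the mutant yeast at or above 50%; inactive = the rest.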

The assay is described as follows: growth inhibitors of tim23-1 mutant yeast, primary screen, luminescence, uHTS (AID 463212).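 Note: temperature-sensitive mutant grown at 25 °C; plate controls were DMSO-treated mutant yeast for no effect and medium wells lacking yeast for full effect.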 Particulars: S. cerevisiae tim23-1 growth, BacTiter-Glo luminescence, 24 h; at 20 µM; active compounds read high.
As for `COc1cccc(C2Nc3cccc4cccc(c34)N2)c1`, the inhibition – broadly, the drop in the measured response relative to a control, in per cent – was 57.5% (active).

`COc1ccc(Oc2coc3cc(OC(=O)c4cncc(Br)c4)ccc3c2=O)cc1`: the inhibition is -12.3%.

On to `COc1ccc(CN2CCCCC2C)cc1OC` (configuration not stated), for which the inhibition is 10.1%.

With `C=C1CCC(N(O)c2cc(C)on2)C(=C)CCC2C1CC2(C)C` (configuration not stated), the inhibition was 55.5% (active).

Take `NS(=O)(=O)c1ccc(CCNS(=O)(=O)c2cccc3cccnc23)cc1`: the inhibition was 11.4%.

`COc1ccccc1NC(=O)c1ccc(N2CC3CC(C2)c2cccc(=O)n2C3)c(NC(=O)c2cccnc2)c1` (configuration not stated): the inhibition is -0.075%.

As for `CC(C(=O)NC1CCCC1)N(c1ccc(Oc2ccccc2)cc1)S(C)(=O)=O` (configuration not stated), the inhibition was 29.3%.

Turning to `Cc1cc(=O)oc(C)c1C(=O)NC1CC(C)(C)NC(C)(C)C1`, the inhibition is 13.7%.

`O=C1c2ccccc2C(=O)N1CCC(c1ccccc1)c1ccco1` (configuration not stated): the inhibition is 22.6%.

Regarding `Oc1c(Cl)cc(Cl)c(Cl)c1Cc1c(O)c(Cl)cc(Cl)c1Cl`, the inhibition is 94.9% (active).

Turning to `O=C(O)Cn1c(Cc2ccccc2)nc2ccccc21`, the inhibition is -1.32%.

As to `Cc1cccc(C)c1NC(=O)C(Cl)C(=O)c1ccccc1` (configuration not stated), the inhibition was 80.7% (active).

`S=C(Nc1ccc(Br)cc1Cl)N1CCC2(CC1)OCCO2`: the inhibition was 20.7%.

Regarding `CC(C)=C1SC(N2CCN(c3cccc(C)c3)CC2)=NC1=O`, the inhibition is 14.1%.

On to `O=C(Nc1ccc(N2CCOCC2)nc1)c1c(F)cccc1F`, for which the inhibition is -3.3%.

On to `CCN(CC(=O)Nc1cc(Cl)ccc1C)C(=O)CSCc1ccccc1`, for which the inhibition is 18.4%.

In the case of `COc1cccc(-c2nnc(NC(=O)c3ccc(S(=O)(=O)N(CC(C)C)CC(C)C)cc3)o2)c1`, the inhibition is 11.6%.

On to `O=C(Nc1ccc(NC(=O)c2ccc3c(c2)OCO3)cc1)c1cccc(Cl)c1`, for which the inhibition was 1.12%.

As to `Cc1ccccc1NCC(=O)N/N=C\c1ccc([N+](=O)[O-])s1`, the inhibition was 62.7% (active).

Regarding `COc1ccccc1CCCNC(=O)C1CCC(=O)N(CCN2CCOCC2)C1` (configuration not stated), the inhibition was -0.497%.

As to `COc1ccc2nc(NC(=O)NC3CCCCC3)sc2c1`, the inhibition was 58.4% (active).

As to `CC1Cn2c(nnc2-c2cccs2)S1` (configuration not stated), the inhibition was 3.29%.

Regarding `COc1cc(C2CC(=O)Oc3cc(OC)c(OC)c(OC)c32)cc(OC)c1OC` (configuration not stated), the inhibition was 27.3%.

For the compound `N#Cc1ccc(N2Cc3ccccc3/C2=N/C(=O)Nc2ccc(Cl)cc2)cc1`, the inhibition was 28.7%.

As for `Cc1sc2ncnc(Sc3nc4ccccc4s3)c2c1C`, the inhibition was 14.7%.

With `CCCCN(CCCC)CC(O)Cn1c2ccccc2c(=O)c2ccccc21` (configuration not stated), the inhibition is 5.18%.

For `CCS(=O)(=O)Nc1cccc(-c2cc(-c3ccccc3)c3cc(C)ccc3n2)c1`, the inhibition was 29.6%.
